We go through ten compounds from PubChem BioAssay (Tox21).

Assay [1] is described as follows: qHTS assay to identify small molecule agonists of the hypoxia (HIF-1) signaling pathway - cell viability counter screen (AID 1224844; calls by dose curve; note: % is set by controls: 0 for no effect and ±100 for the full control effect; nearly all actives have a fitted effect of over 50% in size). Put shortly: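 Same wells as the HIF-1 reporter screen; ME-180 cells carrying HRE-bla, 17 hr treatment at 37C; CellTiter-Glo luminescence read after 30 min at room temperature.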
On the technique in general: qHTS replaces the single test concentration by a dilution series.

A short description of assay [2]: qHTS assay to identify small molecule agonists of H2AX (AID 1224845; active = well fitted activation curve with a large enough effect in the signal ratio in the repeat runs, not every such curve was filed as active; the % refers to the signal ratio; note: % is set by controls: 0 for no effect and ±100 for the full control effect). The method, boiled down:
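Wild-type CHO-K1 cells, plated overnight, exposed 3hr at 37C to 15 concentrations (0.76% DMSO final). Lysed, then HTRF anti-pH2AX (S139) cryptate and anti-H2AX-d2 antibodies, 24 hr room temperature; 665/620 nm emission read.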

The nature of assay [3]: qHTS assay to identify small molecule agonists of H2AX - cell viability counter screen (AID 1224847; calls by dose curve; note: nearly all actives have a fitted effect of over 30% in size; note: potency is the fitted concentration of half-maximal effect). The method, boiled down: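 Wild-type CHO-K1 cells (10% FBS medium) were plated overnight at 37C, exposed to compounds at 15 concentrations for 3 hr at 37C (0.76% DMSO final), and viability was read as CellTiter-Glo luminescence after 30 min at room temperature.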
Assay [4] can be described thus: qHTS RealTime-Glo MT Cell Viability Assay in HepG2 cells - 24 hour (AID 1224867). Note: % is set by controls: 0 for no effect and ±100 for the full control effect; nearly all actives have a fitted effect of over 50% in size. The method, boiled down: (§1)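 Cells + NanoLuc/prosubstrate dispensed (600 cells/well) → 5 h at 37 C/5% CO2 → compounds in DMSO transferred → 40 h incubation at 37 C, luminescence read at 0, 8, 16, 24, 32, 40 h.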
Assay [5] is described as follows: qHTS RealTime-Glo MT Cell Viability Assay in HEK293 cells - 32 hour (AID 1224868). Note: nearly all actives have a fitted effect of over 50% in size. Note: potency is the fitted concentration of half-maximal effect. Put shortly:
(§2)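 Tox21 10K qHTS, HEK293, 600 cells/well, RealTime-Glo reagent co-dispensed with cells; 5 h preincubation, compound by pintool, 37 C, luminescence at 0–40 h.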

The nature of assay [6]: A CellTox Green Cytotoxicity Assay to monitor cytotoxicity in HEK293 cells - 0 hour (AID 1224869). Note: % is set by controls: 0 for no effect and ±100 for the full control effect; nearly all actives have a fitted effect of over 50% in size. Put shortly:
(§3)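 Homogeneous no-lysis format: HEK293 cell suspension mixed with CellTox Green reagent, seeded, incubated 5 h at 37 C/5% CO2, then dosed by pintool with compound in DMSO.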

Assay [7] can be described thus: qHTS RealTime-Glo MT Cell Viability Assay in HepG2 cells - 40 hour (AID 1224870). Note: nearly all actives have a fitted effect of over 50% in size. Note: potency is the fitted concentration of half-maximal effect. The method, boiled down:
(§4)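 HepG2 cells (600/well) mixed with RealTime-Glo MT reagent, settled 5 h at 37 C/5% CO2 before compound addition. Nonlytic NanoLuc luminescence from viable-cell prosubstrate reduction read repeatedly during 40 h treatment at 37 C.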

Assay [8] is described as follows: A CellTox Green Cytotoxicity Assay to monitor cytotoxicity in HEK293 cells - 40 hour (AID 1224871). Note: nearly all actives have a fitted effect of over 45% in size. Note: potency is the fitted concentration of half-maximal effect. Put shortly: as §3
Assay [9] can be described thus: qHTS RealTime-Glo MT Cell Viability Assay in HEK293 cells - 16 hour (AID 1224872). Note: nearly all actives have a fitted effect of over 50% in size. Note: potency is the fitted concentration of half-maximal effect. Put shortly: as §2
Assay [10] is described as follows: qHTS RealTime-Glo MT Cell Viability Assay in HepG2 cells - 8 hour (AID 1224873). Note: % is set by controls: 0 for no effect and ±100 for the full control effect; nearly all actives have a fitted effect of over 55% in size. Put shortly:
as §4

Assay [11] is described as follows: qHTS RealTime-Glo MT Cell Viability Assay in HEK293 cells - 40 hour (AID 1224874). For max response: % is set by controls: 0 for no effect and ±100 for the full control effect. Note: nearly all actives have a fitted effect of over 50% in size. Note: potency is the fitted concentration of half-maximal effect. Conditions: RealTime-Glo luminescence; max response: hits give low values. Put shortly: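 Measured as luminescence from the same continuously cultured HEK293 wells at successive time points (0, 8, 16, 24, 32, 40 h) after compound addition. Reagent present from seeding; dosing at 5 h; incubation 37 C.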

Assay [12] in a line: A CellTox Green Cytotoxicity Assay to monitor cytotoxicity in HEK293 cells - 24 hour (AID 1224875). Note: % is set by controls: 0 for no effect and ±100 for the full control effect; nearly all actives have a fitted effect of over 45% in size. Put shortly:
as §3

Assay [13] can be described thus: A CellTox Green Cytotoxicity Assay to monitor cytotoxicity in HepG2 cells - 16 hour (AID 1224876). Note: nearly all actives have a fitted effect of over 45% in size. Note: potency is the fitted concentration of half-maximal effect. The method, boiled down: (§5)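 Fluorescent DNA-binding dye, 600 HepG2 cells/well, 5 h preincubation then compound in DMSO; same plates read at 0–40 h, 37 C.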
Assay [14] can be described thus: qHTS RealTime-Glo MT Cell Viability Assay in HepG2 cells - 32 hour (AID 1224877). Note: nearly all actives have a fitted effect of over 55% in size. Note: potency is the fitted concentration of half-maximal effect. Put shortly: as §1
The nature of assay [15]: A CellTox Green Cytotoxicity Assay to monitor cytotoxicity in HepG2 cells - 24 hour (AID 1224878). For Cytotoxicity: % is set by controls: 0 for no effect and ±100 for the full control effect. Note: nearly all actives have a fitted effect of over 45% in size. Note: potency is the fitted concentration of half-maximal effect. The method, boiled down: as §5
The nature of assay [16]: A CellTox Green Cytotoxicity Assay to monitor cytotoxicity in HepG2 cells - 40 hour (AID 1224879). Note: nearly all actives have a fitted effect of over 40% in size. Note: potency is the fitted concentration of half-maximal effect. The method, boiled down:
as §5

Assay [17] is described as follows: qHTS assay to identify small molecule agonists of the hypoxia (HIF-1) signaling pathway (AID 1224846; active = well fitted activation curve with a large enough effect in the signal ratio in the repeat runs, not every such curve was filed as active; the % refers to the signal ratio; note: % is set by controls: 0 for no effect and ±100 for the full control effect). Put shortly: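 In ME-180 cells bearing an HRE-bla construct, 17 h treatment with DMSO-dissolved compounds at 37C was followed by CCF4-AM loading to quantify reporter induction.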
The nature of assay [18]: qHTS assay to identify small molecule antagonists of the estrogen related receptor (ERR) signaling pathway from Tox21 library (AID 1224848). Put shortly:
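Compounds dissolved in DMSO are pin-transferred onto ERR reporter cells (2,000 per well) that have settled for 6 h at 37 C. Plates then incubate 18 h at 37 C before ONE-Glo luciferase reagent and a luminescence read 30 min later.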

The nature of assay [19]: qHTS assay to identify small molecule agonists of the estrogen related receptor (ERR) signaling pathway from Tox21 library (AID 1224849; calls by dose curve; note: % is set by controls: 0 for no effect and ±100 for the full control effect; nearly all actives have a fitted effect of over 15% in size). Conditions: ERR reporter cell line, ONE-Glo luciferase, 18 h; at 92.4 µM (top of the series) unless noted. Put shortly: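 Reporter cells (ERR, NTP source) treated with Tox21 10K compounds 18 h, 37 C. Readout: ONE-Glo luminescence, 30 min RT.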

Unmarked numbers belong to inactive results. Records with an inconclusive call do not appear. The source made the active and inactive calls. Unless noted, calls come from the whole dose curve; as a rule, active = well fitted curve in the direction sought with a large enough effect in the repeat runs; inconclusive = weak or mixed curves; inactive = no such curve, though single readings can be large; an effect the other way counts as inactive or inconclusive.

Take `CCC1(C)CC(=O)NC1=O` (centres undefined): the Potency result in [1], in assay [2], in assay [3], in [4], in [5] and in [6] was “inactive” in each case. The Potency entry in [7], in [8], in assay [9], in assay [10], in [12] and in [13] was “inactive” in each case. For the same compound, the Potency result in assay [14], in [15] and in [16] was “inactive” throughout. In [11], the max response is 1.67%.

With `Nc1nccs1`, the Potency result in assay [1], in [3], in [4], in assay [5], in [6] and in assay [7] was “inactive” throughout. In addition, the Potency result in assay [9], in assay [10], in assay [13], in assay [14], in assay [15] and in assay [16] was “inactive” each time. In addition, the result in [17] was inactive. In assay [11], the max response was -15.6%.

Consider `CC(C)(C)CC(C)(C)c1ccc(OCCO)cc1`, for which the Potency entry in assay [1], in assay [2], in [4], in assay [7], in [13] and in assay [14] was “inactive” throughout. Also, the Potency entry in assay [15] and in assay [16] was “inactive” in each case. Moreover, the Potency in [3] was 100 µM (active); in [18] it was 3.83 µM (active); in assay [5], 5.46 µM (active); in assay [8], 48.7 µM (active); in [9], 6.88 µM (active); in assay [11], 4.87 µM (active).

As to `Nc1ccc(C(=O)OCCCOC(=O)c2ccc(N)cc2)cc1`, the Potency entry in [1], in assay [2], in [4], in assay [6], in assay [7] and in assay [8] was “inactive” in each case. The Potency entry in [10], in [12], in [13], in assay [14], in assay [15] and in assay [16] was “inactive” throughout. The call in [17] was inactive. Further, the Potency in assay [5] is 43.6 µM (active); in assay [9], 49 µM (active); in assay [11] it was 38.9 µM (active).

On to `c1cc[c]([Bi]([c]2ccccc2)[c]2ccccc2)cc1`, for which the Potency result in assay [1], in [4], in assay [6], in assay [7], in [8] and in assay [9] was “inactive” each time. Besides, the Potency entry in [10], in [12], in assay [13] and in assay [14] was “inactive” throughout. Moreover, the result in assay [17] was inactive. For the same compound, the Potency in assay [18] was 61.1 µM (active).

Consider `C[C@@H]1C[C@H]2[C@@H]3CCC4=CC(=O)C=C[C@]4(C)[C@@]3(F)[C@@H](O)C[C@]2(C)[C@@]1(O)C(=O)CO`, for which the Potency result in assay [2], in assay [3], in [4], in assay [5], in [6] and in assay [7] was “inactive” in each case. Moreover, the Potency entry in [8], in assay [9], in assay [12], in assay [13], in assay [14] and in assay [15] was “inactive” in each case. Also, the Potency entry in assay [16] was “inactive”.

`NC(=O)Cn1c(=O)cc(CCN2CCN(c3nccc4sccc34)CC2)c2ccc(F)cc21`: the Potency entry in assay [1], in assay [2], in [6], in assay [7], in assay [8] and in [12] was “inactive” each time. Besides, the Potency result in assay [13], in assay [15] and in assay [16] was “inactive” in each case. For the same compound, the compound was called inactive in assay [17]. For the same compound, the Potency was 54.5 µM (active) in assay [18], 43.6 µM (active) in assay [5], 49 µM (active) in assay [9] and 43.6 µM (active) in assay [11]. The activity change, positive = activation in assay [19] is -34.9%.

Turning to `CN1CCN(CCCN2c3ccccc3Sc3ccc(S(=O)(=O)N(C)C)cc32)CC1`, in [17], the compound was classed as inactive. Moreover, the Potency in assay [18] is 26.6 µM (active); in assay [13], 23.9 µM (active); in assay [15] it was 26.8 µM (active); in assay [16], 26.8 µM (active). For the same compound, the Potency entry in assay [6] and in assay [10] was “inactive” in each case.

For the compound `Brc1cc(-c2ccc(Br)c(Br)c2Br)cc(Br)c1Br`, the Potency entry in assay [1], in [3], in assay [4], in [5], in assay [6] and in [7] was “inactive” each time. In addition, the Potency result in assay [8], in assay [9], in assay [10], in assay [12], in assay [13] and in assay [14] was “inactive” throughout. In assay [15], the Potency entry was “inactive”. In addition, the outcome in assay [17] was inactive. Further, in assay [11], the max response is 4.87%.

With `CCCCC1C(=O)N(c2ccccc2)N(c2ccc(O)cc2)C1=O` (centres undefined), the Potency entry in assay [2], in assay [6] and in assay [10] was “inactive” in each case. Moreover, the outcome in assay [17] was inactive. For the same compound, the Potency is 21.1 µM (active) in assay [18], 23.9 µM (active) in assay [7] and 16.9 µM (active) in [14].
